The results in this text go back to PubChem BioAssay (NCATS).

Assay [1] deals with N-terminal Xaa-Pro-Lys N-methyltransferase 1 (Homo sapiens) (UniProt Q9BV86). As to the kind of experiment: qHTS Assay for Inhibitors of N-terminal methyltransferase 1 (NTMT1): LOPAC validation of the NTMT1 SAHH-coupled ThioGlo3 Assay (AID 1347143). For activity change, negative = inhibition: % is set by controls: 0 for no effect and ±100 for the full control effect.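 Note: SAH from peptide methylation measured as thiol fluorescence via SAHH coupling and ThioGlo3; nearly all actives have a fitted effect of over 70% in size.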 Note: potency is the fitted concentration of half-maximal effect. A digest of the protocol: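 In this qHTS pilot against the LOPAC set, 125nM NTMT1 met compounds tested at multiple concentrations, and fluorescence was normalized to background.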
N-terminal Xaa-Pro-Lys N-methyltransferase 1 (Homo sapiens), sequence (Q9BV86 whole entry, looked up): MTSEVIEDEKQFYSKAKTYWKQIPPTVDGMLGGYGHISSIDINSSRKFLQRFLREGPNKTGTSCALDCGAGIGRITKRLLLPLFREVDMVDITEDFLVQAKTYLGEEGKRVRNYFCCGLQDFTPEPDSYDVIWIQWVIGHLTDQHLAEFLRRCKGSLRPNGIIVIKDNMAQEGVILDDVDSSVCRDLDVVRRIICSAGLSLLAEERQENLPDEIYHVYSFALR
(In general: qHTS replaces the single test concentration by a dilution series.)

Assay [2] has as its system Zika virus NS2B-NS3 protease (unlinked). As to the kind of experiment: Optimization of GU AMC qHTS for Zika virus inhibitors: Unlinked NS2B-NS3 protease assay (AID 1347151).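 For activity change, negative = inhibition: series mostly up to about 52 µM; 0% = no-inhibitor control and -100% = no-enzyme control.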 Note: nearly all actives have a fitted effect of over 80% in size. Note: potency is the fitted concentration of half-maximal effect. An outline of the steps:
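Noncovalent complex of NS2B hydrophilic domain and NS3 protease domain, 25 nM final, in 10 mM Tris-HCl pH 8.0, 0.01% Tween 20. AMC fluorescence change over 15 min at room temperature was fitted to a 4-parameter Hill equation.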

The test system of assay [3] is Zika virus NS2B-NS3 protease. As to the kind of experiment: Primary screen GU AMC qHTS for Zika virus inhibitors (AID 1347154).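 Note: 0% = no-inhibitor control and -100% = no-enzyme control; nearly all actives have a fitted effect of over 70% in size.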 A digest of the protocol:
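Unlinked Zika NS2B hydrophilic domain/NS3 protease domain noncovalent complex (25 nM final) in 10 mM Tris-HCl pH 8.0, 0.01% Tween 20, with AMC peptide substrate. Fluorescence (ex 340, em 450 nm) change over 15 min, room temperature; percent inhibition fitted to 4-parameter Hill equation.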

Assay [4] concerns the target Lysine-specific demethylase 5B (Homo sapiens) (UniProt Q9UGL1). As to the kind of experiment: Optimization screen for KDM5B Histone Demethylases FDH coupled qHTS against the LOPAC library (AID 1347166). Note: potency is the fitted concentration of half-maximal effect. An outline of the steps:
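KDM5BDeltaAP (200nM final) in 50mM HEPES pH 7.5, 0.01% Tween-20 was preincubated with compound for 10 min at room temperature. A substrate mix of 12.5uM H3K4Me3, 25uM a-ketoglutarate, ascorbate, Fe2+, NAD+ and formaldehyde dehydrogenase was then added. NADH fluorescence (340/450 nm) was read initially and after 30 min.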

Assay [5] deals with Furin (Homo sapiens) (UniProt P09958). Description: Furin counterscreen qHTS for Zika virus inhibitors (AID 1347149).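 Note: purified recombinant full-length human furin enzyme at 5 nM; fluorescence gain from furin cutting a BOC-RVRR-AMC peptide substrate over 15 min; top concentration of the series differs between compounds; plate controls were no-inhibitor control for no effect and no-enzyme control for full effect; nearly all actives have a fitted effect of over 70% in size.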 A digest of the protocol: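 Counterscreen measures cleavage of 2 microM BOC-RVRR-AMC, below its ~15 microM Km, by 5 nM full-length human furin at pH 7.0 after a 15-min compound preincubation. Inhibition derives from the 15-min fluorescence increase at 37C.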
Furin (Homo sapiens), sequence (P09958 whole entry, looked up): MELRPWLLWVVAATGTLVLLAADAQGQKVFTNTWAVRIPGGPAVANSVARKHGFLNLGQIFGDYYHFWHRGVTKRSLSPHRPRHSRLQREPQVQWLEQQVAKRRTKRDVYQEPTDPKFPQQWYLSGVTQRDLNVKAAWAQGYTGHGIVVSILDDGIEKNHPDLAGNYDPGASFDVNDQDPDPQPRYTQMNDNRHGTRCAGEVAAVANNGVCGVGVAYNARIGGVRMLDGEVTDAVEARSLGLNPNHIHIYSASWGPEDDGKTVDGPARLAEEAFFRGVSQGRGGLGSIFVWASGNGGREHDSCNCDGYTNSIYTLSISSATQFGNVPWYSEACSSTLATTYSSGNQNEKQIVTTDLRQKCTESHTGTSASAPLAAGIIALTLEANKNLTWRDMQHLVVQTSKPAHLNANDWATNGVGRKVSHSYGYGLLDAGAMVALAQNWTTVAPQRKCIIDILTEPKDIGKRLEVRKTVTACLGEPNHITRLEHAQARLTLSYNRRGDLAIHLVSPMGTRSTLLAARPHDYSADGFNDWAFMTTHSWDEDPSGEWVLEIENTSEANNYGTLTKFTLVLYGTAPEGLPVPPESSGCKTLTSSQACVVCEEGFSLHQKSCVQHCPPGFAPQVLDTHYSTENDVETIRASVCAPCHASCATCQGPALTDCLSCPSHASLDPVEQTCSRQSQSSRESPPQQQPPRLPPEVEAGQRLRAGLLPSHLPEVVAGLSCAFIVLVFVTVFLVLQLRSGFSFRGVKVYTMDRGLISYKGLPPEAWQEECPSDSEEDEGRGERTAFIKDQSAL
(Counterscreens check selectivity or assay interference.)

Assay [6] relates to Zika virus NS2B-NS3 protease (linked construct). Description: Confirmatory screen NINDS AMC qHTS for Zika virus inhibitors (AID 1347152).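 Note: AMC fluorescence gain from cleaved Bz-Nle-KRR-AMC substrate over 15 min; top concentration of the series differs between compounds; 0% = no-inhibitor control and -100% = no-enzyme control; nearly all actives have a fitted effect of over 70% in size.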 A digest of the protocol: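 Purified NS2B-NS3 protease with NS2B hydrophilic domain linked to NS3 protease domain by flexible linker, 1 nM final in 10 mM Tris-HCl pH 8.0, 0.01% Tween 20. Compounds preincubated 15 min, room temperature; Bz-Nle-KRR-AMC 10 microM (Km 18.3 µM); 15-min fluorescence change, 4-parameter Hill fit.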

The test system of assay [7] is Zika virus NS2B-NS3 protease (unlinked complex). As to the kind of experiment: Confirmatory screen GU AMC qHTS for Zika virus inhibitors (AID 1347153). An outline of the steps:
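Unlinked enzyme 25 nM, Tris pH 8.0/0.01% Tween 20; cpd 15 min RT, dark; + AMC substrate 10 µM (Km 18.3 µM); 340/450 nm read at t0 and 15 min; % inhibition → 4-param fit.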

Assay [8] can be described thus: Confirmatory screen NINDS Rhodamine qHTS for Zika virus inhibitors (AID 1347161).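 Note: purified Zika NS2B-NS3 protease with linked NS2B cofactor domain and Rhodamine110 peptide substrate; series mostly up to about 110 µM; plate controls were no-inhibitor control for no effect and no-enzyme control for full effect; nearly all actives have a fitted effect of over 60% in size.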 A digest of the protocol: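 Aprotinin served as in-plate control. Conditions: 25 nM linked NS2B-NS3, pH 8.0 Tris buffer, titrated compounds, 15 min preincubation and 15 min reaction with 1.5 microM Rhod110 substrate at room temperature.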
The nature of assay [9]: Vero cells viability qHTS for Zika virus inhibitors (AID 1347167). Note: % is set by controls: 0 for no effect and ±100 for the full control effect. An outline of the steps:
(§1)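 To flag cytotoxic protease inhibitors, viability is measured by ATP-dependent luminescence (CellTiter Glo) after cells attached overnight receive compound for 24 to 48 hours in DMEM with 4% FBS.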

Assay [10] is described as follows: HepG2 cells viability qHTS for Zika virus inhibitors (AID 1347168). Note: % is set by controls: 0 for no effect and ±100 for the full control effect. A digest of the protocol: as §1
The nature of assay [11]: qHTS of pediatric cancer cell lines to identify multiple opportunities for drug repurposing: Confirmatory screen for RD cells (AID 1347124). For activity change, negative = cytotoxic: % is set by controls: 0 for no effect and ±100 for the full control effect.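 Note: cells exposed to compound for 48 h before viability readout; nearly all actives have a fitted effect of over 65% in size.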 Note: potency is the fitted concentration of half-maximal effect. An outline of the steps: (§2)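 Cells (500-1,000/well) in growth media were settled 5 h at 37 degrees C, then given compounds for 48 h. Viability was read as CellTiter-Glo luminescence. Primary runs used MIPE at 11 points (0.78 nM-46 µM) and NPC at 8 points (0.59 nM-46 µM); follow-ups used 11 points.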

Assay [12] can be described thus: qHTS of pediatric cancer cell lines to identify multiple opportunities for drug repurposing: Confirmatory screen for Rh18 cells (AID 1347125). Note: nearly all actives have a fitted effect of over 55% in size. Note: potency is the fitted concentration of half-maximal effect. A digest of the protocol:
as §2

Assay [13] is described as follows: qHTS of pediatric cancer cell lines to identify multiple opportunities for drug repurposing: Confirmatory screen for Rh30 cells (AID 1347126). Note: nearly all actives have a fitted effect of over 55% in size. Note: potency is the fitted concentration of half-maximal effect. An outline of the steps: as §2
Assay [14] can be described thus: qHTS of pediatric cancer cell lines to identify multiple opportunities for drug repurposing: Confirmatory screen for Saos-2 cells (AID 1347127).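 For activity change, negative = cytotoxic: plate controls were DMSO for no effect and bortezomib for full effect.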 Note: nearly all actives have a fitted effect of over 60% in size. Note: potency is the fitted concentration of half-maximal effect. A digest of the protocol: as §2
A short description of assay [15]: qHTS of pediatric cancer cell lines to identify multiple opportunities for drug repurposing: Confirmatory screen for OHS-50 cells (AID 1347128).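 Note: compound exposure lasted 48 h at 37 degrees C; nearly all actives have a fitted effect of over 55% in size.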 Note: potency is the fitted concentration of half-maximal effect. A digest of the protocol:
as §2

A short description of assay [16]: qHTS of pediatric cancer cell lines to identify multiple opportunities for drug repurposing: Confirmatory screen for SK-N-SH cells (AID 1347129).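 For activity change, negative = cytotoxic: plate controls were DMSO for no effect and bortezomib control for full effect.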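 Note: cells exposed to compound for 48 h before viability read; nearly all actives have a fitted effect of over 60% in size.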 Note: potency is the fitted concentration of half-maximal effect. An outline of the steps: as §2

Records with an inconclusive call do not appear. A number with no mark means an inactive call. The source made the active and inactive calls. Calls come from the whole dose curve; as a rule, active = well fitted curve in the direction sought with a large enough effect; inconclusive = small, poorly fitted or top-dose-only effect, or another doubt; inactive = no such curve, though single readings can be large; an effect the other way counts as inactive or inconclusive.

Lysine-specific demethylase 5B (Homo sapiens), sequence (Q9UGL1 whole entry, looked up): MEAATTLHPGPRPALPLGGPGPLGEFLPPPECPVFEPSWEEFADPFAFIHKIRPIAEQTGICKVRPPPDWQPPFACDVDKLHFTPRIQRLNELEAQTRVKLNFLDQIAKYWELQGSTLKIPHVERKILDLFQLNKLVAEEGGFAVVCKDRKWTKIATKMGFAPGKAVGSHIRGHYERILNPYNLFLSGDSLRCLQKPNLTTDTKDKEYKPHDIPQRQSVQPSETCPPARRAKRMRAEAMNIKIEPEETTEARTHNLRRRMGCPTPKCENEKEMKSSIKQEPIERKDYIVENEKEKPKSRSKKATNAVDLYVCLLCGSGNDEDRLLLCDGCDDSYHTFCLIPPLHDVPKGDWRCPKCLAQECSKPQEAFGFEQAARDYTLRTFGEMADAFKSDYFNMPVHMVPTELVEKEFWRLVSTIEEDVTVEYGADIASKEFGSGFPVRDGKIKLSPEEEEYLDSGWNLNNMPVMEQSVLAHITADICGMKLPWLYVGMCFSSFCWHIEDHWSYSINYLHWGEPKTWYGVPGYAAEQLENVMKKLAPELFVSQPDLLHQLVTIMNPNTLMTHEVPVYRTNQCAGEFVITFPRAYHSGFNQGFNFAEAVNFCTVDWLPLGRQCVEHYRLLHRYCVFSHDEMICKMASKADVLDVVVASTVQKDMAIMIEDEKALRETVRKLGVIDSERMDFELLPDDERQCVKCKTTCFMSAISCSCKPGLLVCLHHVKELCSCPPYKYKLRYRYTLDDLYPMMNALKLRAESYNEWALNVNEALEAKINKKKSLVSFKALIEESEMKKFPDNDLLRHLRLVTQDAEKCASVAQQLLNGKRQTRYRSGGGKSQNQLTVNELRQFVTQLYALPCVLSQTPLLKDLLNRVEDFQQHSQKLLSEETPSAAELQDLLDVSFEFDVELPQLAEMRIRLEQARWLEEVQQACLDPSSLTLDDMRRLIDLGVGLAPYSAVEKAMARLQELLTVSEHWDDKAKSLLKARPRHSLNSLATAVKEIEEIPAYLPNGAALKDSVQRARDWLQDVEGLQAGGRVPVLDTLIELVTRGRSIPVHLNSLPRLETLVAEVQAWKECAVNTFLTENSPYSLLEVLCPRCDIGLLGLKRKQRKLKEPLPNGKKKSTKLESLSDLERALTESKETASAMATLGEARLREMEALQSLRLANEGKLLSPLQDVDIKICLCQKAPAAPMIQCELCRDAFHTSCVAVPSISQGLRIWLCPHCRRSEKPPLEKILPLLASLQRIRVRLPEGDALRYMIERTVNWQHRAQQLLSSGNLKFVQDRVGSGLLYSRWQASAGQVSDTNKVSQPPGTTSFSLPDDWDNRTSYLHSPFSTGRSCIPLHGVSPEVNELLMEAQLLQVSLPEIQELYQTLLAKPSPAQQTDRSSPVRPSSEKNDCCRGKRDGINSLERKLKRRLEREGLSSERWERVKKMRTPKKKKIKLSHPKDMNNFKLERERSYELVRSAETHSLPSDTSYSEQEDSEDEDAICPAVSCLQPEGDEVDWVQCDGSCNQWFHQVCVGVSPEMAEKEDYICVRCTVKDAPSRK

For the compound `CC(C)(C)NCC(O)c1cc(O)cc(O)c1` (configuration not stated), the Potency result in assay [1], in assay [2] and in assay [4] was “inactive” each time. In addition, the result in assay [3] was inactive.
As to `C(=C\c1ccccc1)/CN1CCN(C(c2ccccc2)c2ccccc2)CC1`, the Potency result in assay [1], in assay [2] and in assay [4] was “inactive” in each case. In addition, the call in [3] was inactive.
As to `C[N+](C)(C)CCOC(N)=O`, the Potency entry in [1] and in [2] was “inactive” throughout. Also, in assay [3], the call was inactive.
Consider `c1cc(CN2CCCCC2)cc(OCCCNc2nc3ccccc3s2)c1`, for which, in assay [1], the Potency is 22.4 µM (active). For the same compound, the Potency entry in assay [2] and in assay [4] was “inactive” each time. Besides, in assay [3], the compound was classed as inactive.
As for `CN(C(=O)CCCOc1ccc2[nH]c(=O)ccc2c1)C1CCCCC1`, the Potency is 79.4 µM (active) in [1] and 26.7 µM (active) in assay [2].
Take `CCOC(=O)c1cnc2c(cnn2CC)c1NN=C(C)C`: the Potency in assay [1] was 56.2 µM (active). In addition, the Potency entry in assay [5], in [8] and in assay [4] was “inactive” each time. Further, the compound was called inactive in [6], in [7], in [3], in assay [9] and in assay [10].
As to `CC(C)(Oc1ccc(CCNC(=O)c2ccc(Cl)cc2)cc1)C(=O)O`, the Potency entry in assay [1] and in assay [2] was “inactive” in each case. Also, the result in assay [3] was inactive.
Turning to `CCCNC(C)C(=O)Nc1ccccc1C` (configuration not stated), the Potency result in assay [1] and in assay [2] was “inactive” in each case. For the same compound, the outcome in assay [3] was inactive.
As for `CC(C)NNC(=O)c1ccncc1`, the Potency result in assay [1] and in assay [2] was “inactive” in each case. In addition, the compound was classed as inactive in [3].
As to `CC(=O)Oc1cc(C(C)C)c(OCCN(C)C)cc1C`, the Potency entry in assay [1] and in assay [2] was “inactive” throughout. In addition, the compound was classed as inactive in assay [3].
In the case of `NC(=O)N1c2ccccc2C=Cc2ccccc21`, the Potency result in [1], in [2] and in [4] was “inactive” each time. Further, the compound was classed as inactive in assay [3].
Turning to `C[C@]12CC[C@@H]3c4ccc(O)cc4C[C@@H](CCCCCCCCCS(=O)CCCC(F)(F)C(F)(F)F)[C@H]3[C@@H]1CC[C@@H]2O` (some centres not stated), the Potency entry in assay [11], in [12], in assay [13], in assay [14], in assay [15] and in assay [16] was “inactive” in each case. In addition, the Potency entry in [1], in assay [2] and in [4] was “inactive” in each case. Moreover, the compound was classed as inactive in assay [3].
As to `CC(N=C(NC#N)Nc1ccncc1)C(C)(C)C` (configuration not stated), the Potency result in assay [1], in assay [2] and in assay [4] was “inactive” throughout. Moreover, the compound was classed as inactive in assay [3].
`CCCCNC(=O)NS(=O)(=O)c1ccc(C)cc1`: the Potency entry in [1] and in [2] was “inactive” throughout. Also, the outcome in assay [3] was inactive.
As to `Nc1nc(N)c2nc(-c3ccccc3)c(N)nc2n1`, the Potency result in [11], in [12], in assay [13], in [14], in assay [16] and in assay [2] was “inactive” throughout. Moreover, in assay [4], the Potency is 39.8 µM (active).
As for `COC(=O)C1=C(C)NC(C)=C(C(=O)OCCN(C)Cc2ccccc2)C1c1cccc([N+](=O)[O-])c1` (configuration not stated), the Potency entry in assay [1] and in [2] was “inactive” throughout. Further, the result in assay [3] was inactive.
On to `CN/C(=C\[N+](=O)[O-])NCCSCc1ccc(CN(C)C)o1`, for which the Potency entry in assay [12], in [14], in [15], in assay [16], in [2] and in [4] was “inactive” in each case. The Potency in assay [13] was 0.185 µM (active). In addition, in assay [3], the call was inactive.
As for `O=C(O)CN(CCN(CC(=O)O)CC(=O)O)CCN(CC(=O)O)CC(=O)O`, the Potency result in assay [1] and in assay [2] was “inactive” each time. Further, in [3], the outcome was inactive.
On to `CC(=O)Nc1nnc(S(N)(=O)=O)s1`, for which the Potency entry in assay [1], in assay [2] and in assay [4] was “inactive” throughout. In assay [3], the compound was classed as inactive.
`C[n+]1cc2c3c(ccc2c2ccc4cc5c(cc4c21)OCO5)OCO3`: the Potency is 1.82 µM (active) in assay [11]; 1.62 µM (active) in assay [12]; 1.29 µM (active) in [14]; 2.57 µM (active) in assay [15]; 1.44 µM (active) in [16]; 5.97 µM (active) in [2]. Also, the outcome in [3] was inactive.
Consider `C=CCc1ccccc1OCC(O)CNC(C)C` (configuration not stated), for which the Potency entry in assay [1], in assay [2] and in assay [4] was “inactive” each time. Besides, the outcome in [3] was inactive.
Consider `CCN(CC)CC(=O)Nc1c(C)cccc1C`, for which the Potency entry in assay [1] and in assay [2] was “inactive” each time. The compound was called inactive in assay [3].
As for `COc1cc(Cc2cnc(N)nc2N)cc(OC)c1OC`, the Potency result in assay [1], in assay [2] and in assay [4] was “inactive” in each case. Besides, the outcome in [3] was inactive.
`C[C@]12C=CC(=O)C=C1CC[C@H]1[C@@H]3C[C@@H](O)[C@](O)(C(=O)CO)[C@@]3(C)C[C@H](O)[C@@]12F`: the Potency in [11] is 7.37 µM (active); in [12] it was 9.27 µM (active); in assay [13], 7.37 µM (active); in assay [14] it was 9.27 µM (active). Moreover, the Potency result in [16], in assay [1], in assay [2] and in assay [4] was “inactive” in each case. Besides, the result in [3] was inactive.
Regarding `CCCOc1ccccc1-c1nc2n[nH]nc2c(=O)[nH]1`, the Potency result in [1] and in [2] was “inactive” throughout. The call in assay [3] was inactive.
Take `NCCCNCCSP(=O)(O)O`: the activity change, negative = cytotoxic in [12] was 1.32% [at 9.58 µM]; in assay [13], -18.1% [at 9.47 µM]; in [14], -1.29% [at 9.58 µM]; in assay [15], 0.588% [at 9.58 µM]; in assay [16], -2.99% [at 9.52 µM]. The Potency entry in [1], in assay [2] and in assay [4] was “inactive” in each case. Also, the activity change, negative = inhibition in assay [3] is -3.39% [at 6.83 µM].
As to `NC(N)=NC(=O)Cc1c(Cl)cccc1Cl`, the Potency entry in assay [1] and in assay [2] was “inactive” each time. For the same compound, in assay [3], the result was inactive.
Regarding `COCCCC/C(=N\OCCN)c1ccc(C(F)(F)F)cc1`, the Potency result in assay [1] and in assay [2] was “inactive” in each case. In addition, in assay [3], the result was inactive.
Take `CN1C[C@H](C(=O)N[C@]2(C)O[C@@]3(O)[C@@H]4CCCN4C(=O)[C@H](Cc4ccccc4)N3C2=O)C[C@@H]2c3cccc4[nH]cc(c34)C[C@H]21`: the Potency result in assay [11], in [12], in [13], in assay [14], in [15] and in assay [1] was “inactive” in each case. In addition, the Potency result in [2] was “inactive”. The compound was classed as inactive in [3].
